Measured values taken from PubChem BioAssay AID602412 (Johns Hopkins Ion Channel Center, 2012).
The other results are listed elsewhere or left out. Activity calls are given as the source filed them.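 The calls were made as follows: active = calcium signal rise, corrected for plate position, at least 3 library SD high, with starting brightness within 5 such deviations; inactive = the rest.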

target: Mas-related G-protein coupled receptor member X1 (Homo sapiens) (UniProt Q96LB2); assay: MrgX1 receptor agonists, duplicate retest, confirmation, HEK293 cells, Fluo-4 calcium flux (AID 602412); details: MrgX1-HEK293, Fluo-4 calcium fluorescence, FDSS, at 10 µM; active compounds read high
Sequence (Q96LB2 whole entry, looked up): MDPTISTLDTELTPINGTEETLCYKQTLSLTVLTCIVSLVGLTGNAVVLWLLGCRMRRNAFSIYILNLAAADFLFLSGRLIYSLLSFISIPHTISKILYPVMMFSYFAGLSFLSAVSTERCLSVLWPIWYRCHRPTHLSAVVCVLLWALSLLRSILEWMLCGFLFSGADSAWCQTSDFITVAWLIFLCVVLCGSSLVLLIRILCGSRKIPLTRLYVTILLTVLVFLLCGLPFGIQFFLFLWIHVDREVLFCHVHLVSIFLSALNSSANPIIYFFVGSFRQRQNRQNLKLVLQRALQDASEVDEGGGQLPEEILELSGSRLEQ

Structure (SMILES) | activation | outcome
Cc1ccc(NC2(C#N)C(=O)Nc3ccccc32)cc1 (centres undefined) | 191% (active) | –
Cc1c(C)c2c(OCC(=O)N[C@@H](C(=O)O)c3ccccc3)cc3c(c2oc1=O)CCC(C)(C)O3 | – | inactive
COc1ccccc1N(CC(=O)N1CCCCC1)S(=O)(=O)c1ccccc1 | 356% (active) | –
Cc1cc2oc3ccc(NCCC4CCCN4C)cc3c(=O)c2cc1C (centres undefined) | 311% (active) | –
CC(=O)OC(C)C[N+](C)(C)C (centres undefined) | 483% (active) | –
CCCc1nc2c(c(=O)c3ccccc3n2C)c(=O)n1C1CCCCCC1 | 149% (active) | –
Cc1onc(-c2ccccc2)c1C(=O)NNC(=S)NC(=O)c1ccc(F)cc1 | 636% (active) | –
O=C(CCN1CCc2ccccc2C(O)(c2ccccc2)C1)c1ccc2c(c1)OCCO2 (centres undefined) | 192% (active) | –
Cc1ccc(-n2[nH]c(C)c(/C=N/N3C(=O)c4cccc5cccc(c45)C3=O)c2=O)cc1 | 601% (active) | –
CCCCC(=O)NNC(=S)NC(=O)C(c1ccccc1)c1ccccc1 | – | inactive
O=C1Cc2ccccc2Sc2ccc(Cl)cc21 | 104% (active) | –
OCc1ccc(OCCCOc2cccc3cccnc23)cc1 | – | inactive
CC1CCCCN1S(=O)(=O)c1ccc(C(=O)Nc2nnc(-c3cccs3)o2)cc1 (centres undefined) | 88.3% (active) | –
COc1ccc(C(=O)NNC(=S)NC(=O)c2ccccc2)cc1 | 570% (active) | –
COC(=O)c1ccc(C2C3=C(Nc4nnnn42)c2ccccc2OC3)cc1 (centres undefined) | – | inactive
COC(=O)c1ccc(COC(=O)C2CCN(S(=O)(=O)c3c(Cl)cccc3Cl)CC2)o1 | – | inactive
Fc1ccc2[nH]c3c(N4CCSCC4)ncnc3c2c1 | 252% (active) | –
O=C(Nc1ccccc1)c1nnsc1S(=O)(=O)c1ccc(Cl)cc1 | 210% (active) | –
CCOC(=O)c1[nH]c2ccc(C)cc2c1N=C(C)N(C)C | 185% (active) | –
O=c1c2cc(Br)ccc2nc(-c2cccc(Cl)c2)n1O | 415% (active) | –

Structure (SMILES) | activation | outcome
COc1ccc2c(c1)OC(O)(C(F)(F)C(F)F)CC2=O (centres undefined) | 373% (active) | –
O=C(CC(O)(C(F)(F)F)C(F)(F)F)Nc1ccc(Cl)c(Cl)c1 | 242% (active) | –
CC(C)CC(=O)NC(=S)NNC(=O)c1cccc([N+](=O)[O-])c1 | 268% (active) | –
N=C(N)SCc1cccc2ccccc12 | 199% (active) | –
COc1ccc(C(=O)NC(=S)NNC(=O)CCc2ccccc2)cc1 | 595% (active) | –
Cc1[nH][nH]c(=O)c1C(c1ccc(-c2ccc(Cl)cc2)o1)c1c(C)[nH][nH]c1=O | 187% (active) | –
O=C1C(=O)N(CC2COc3ccccc3O2)c2ccccc21 (centres undefined) | 226% (active) | –
CC(C)(C)Nc1c(-c2cccs2)nc2ccccn12 | 181% (active) | –
COc1ccc(Nc2nc(-c3cccnc3)nc3ccccc23)cn1 | 127% (active) | –
COc1ccc(OC)c(C(=O)c2ccc(Cl)cc2)c1 | – | inactive
CCN(CC)c1ccc2oc(=O)c(C)nc2c1 | – | inactive
O=C(Nc1nnc(-c2ccccc2)o1)c1cc(-c2cccs2)nc2ccccc12 | 141% (active) | –
Cc1nc(C)c(-c2csc(NCCc3ccccc3)n2)s1 | 170% (active) | –
CC(Oc1ccc2ccccc2c1)C(=O)NNC(=S)NC(=O)c1ccco1 (centres undefined) | 265% (active) | –
COc1ccc(C(=O)NC(=S)NNC(=O)c2c(-c3ccccc3)noc2C)cc1 | 506% (active) | –
CCCc1[nH]nc2c1C(c1ccc(Br)s1)C(C#N)=C(N)O2 (centres undefined) | 141% (active) | –
Cc1ccnc(-n2sc3ccccc3c2=O)n1 | 170% (active) | –
CCCc1cc(=S)n2c([nH]c3ccccc32)c1C#N | 266% (active) | –
CC1(C(=O)O)CCC(C(=O)Nc2ccc(Cl)c(Cl)c2)C1(C)C (centres undefined) | 149% (active) | –
